High-throughput results as filed in PubChem.
HCMV antiviral: qHTS Assay for inhibitors of the human cytomegalovirus (HCMV). HFF cells, HCMV-luciferase reporter, 72 h; active compounds read low. activity change, negative = inhibition, % at 57.5 µM. hit rate 4.5% among 410,000. AID 1259415, 2018; in the data active means activity change below about -60%; inconclusive means no clear call, values can overlap the other calls; inactive means above about -39%
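Compounds were evaluated in HFFs infected with an HCMV luciferase reporter virus (MOI 1 PFU/cell). Luciferase in lysates collected 72 h post infection served as the replication measure.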
VACV mCherry inh: qHTS for Stage-Specific Inhibitors of Vaccinia Orthopoxvirus: mCherry Reporter Primary qHTS. Potency, µM (highest dose often 36.5 µM), for inactives: at the top dose activity change, negative = inhibition, actives largely listed as inhibitors. Vaccinia virus mCherry reporter infection, fluorescence. hit rate 0.63% among 310,000. AID 720579, 2013; calls by dose curve; tested in A549 cells; further: potency means the concentration at half of the fitted maximal effect; nearly all actives have a fitted effect of over 35% in size
Vaccinia Venus: qHTS for Stage-Specific Inhibitors of Vaccinia Orthopoxvirus: Venus Reporter Primary qHTS | Vaccinia virus Venus reporter expression, fluorescence | Potency, µM (titrated, usually from 36.5 µM), for inactives: top-dose activity change, negative = inhibition, most hits filed as inhibitors | hit rate 0.46% among 330,000; calls by dose curve; tested in A549 cells; further: potency means the concentration at half of the fitted maximal effect; nearly all actives have a fitted effect of over 30% in size
MARV entry inh: qHTS for inhibitors of binding or entry into cells for Marburg Virus | Marburg virus pseudotyped entry inhibition, cell reporter | Potency, µM (doses to about 37.8 µM), for inactives: top-dose activity change, negative = inhibition, hits mostly inhibitors | hit rate 1.8% among 300,000 | AID 540276, 2011; calls by dose curve; tested in HEK293 cells; further: potency means the concentration at half of the fitted maximal effect
HCV inh: qHTS Assay for Inhibitors of Hepatitis C Virus (HCV); Potency, µM (doses to about 41.8 µM), without a hit: at the highest dose activity change, negative = inhibition, most hits filed as inhibitors; Huh7.5.1 HCVcc-Cre infection, luciferase reporter, 44 h; hit rate 3.4% among 340,000; AID 651820, 2012; active means well fitted inhibition curve with a large enough effect; inconclusive means small, poorly fitted or top-dose-only effect, or another doubt; inactive means no such curve, though single readings can be large or run the other way; further: potency means the concentration at half of the fitted maximal effect
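1,000 cells/well; 4 h culture; + compound; + HCVcc-Cre (~0.5 moi); 44 h; luciferase substrate, RT 15 min; read 15 sec.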
LASV entry inh: qHTS for Inhibitors of binding or entry into cells for Lassa Virus; hit rate 1.2% among 300,000; Potency, µM (highest dose often 37.9 µM), without a hit: at the highest dose activity change, negative = inhibition, usual class: inhibitors; Lassa virus pseudotype entry inhibition, cell reporter; calls by dose curve; tested in HEK293 cells; further: potency means the concentration at half of the fitted maximal effect; nearly all actives have a fitted effect of over 50% in size
The depositor's hits bear a star; i = inactive; ? = inconclusive; . = no result given; + = active, no number; [ ] = another dose, or the depositor's remark. Sampled rows, rich in hits. Any-hit rate of the full collection: about 7.8%. On the % scale 0 is the no-effect control and ±100 the full control effect.

SMILES | HCMV antiviral | VACV mCherry inh | Vaccinia Venus | MARV entry inh | HCV inh | LASV entry inh
CCc1cccc(NC(=O)COC(=O)c2ccccc2OCc2ccccc2Br)c1 | . | ? | 13µM* | . | . | .
CCn1c(SCc2nc3ccccc3[nH]2)nnc1-c1ccc(OC)cc1 | -73* | . | . | -11% | ? | -3%
Cc1nn(S(=O)(=O)c2ccc(C(C)C)cc2)c(C)c1S(=O)(=O)N1CCCCC1 | -1 | 2% | -5% | . | . | 4%[46.1 µM]
O=C(c1cccc(Cl)c1)N1CCC(c2nc3c(nnn3Cc3ccc(F)cc3F)c(=O)[nH]2)CC1 | -12 | -28% | -26% | -3%[46.1 µM] | . | -23%[46.1 µM]
CCN(CC)c1ccc(C2NC(=O)c3ccccc3N2)cc1 (centres undefined) | -25 | -19% | ? | ? | -19% | 6.3µM*
CC(=O)c1cn(CC(=O)Nc2ccccc2F)c2ccccc12 | -12 | -14% | -9% | ? | 11µM* | ?
COc1ccc(F)cc1C(=O)C1CCCN(Cc2cn(C)c3ccccc23)C1 (centres undefined) | -27 | -22% | -24% | 15µM* | ? | ?
C/C(Cl)=C\Cn1c(N2CCCC2)nc2c1c(=O)[nH]c(=O)n2C | -89* | . | -11% | -23% | -7% | 5%
COc1ccc(CC(=O)Nc2cc(S(=O)(=O)N3CCOCC3)ccc2N2CCCC2)cc1OC | -15 | -13% | -10% | -4%[46.1 µM] | 8% | 28%[46.1 µM]
Cc1nc2c(-c3ccccc3)c(C)[nH]n2c(=O)c1Cc1ccc(Br)cc1 | -97* | -19%[7.34 µM] | -8%[7.34 µM] | ? | . | ?
COc1ccccc1C(=O)Nc1c(C(=O)Nc2ccccc2F)oc2ccccc12 | -25 | -17% | -15% | ? | . | -21%[46.1 µM]
Cc1cc(C)c2cc(CN(Cc3ccco3)C(=O)NCc3ccccc3)c(=O)[nH]c2c1 | -29 | -17% | ? | 2.8µM* | ? | ?
CCc1nnc(NC(=O)CSc2nccn2Cc2ccccc2)s1 | 10 | -3% | -3% | . | . | -18%[46.1 µM]
COc1cccc(OCC(O)CN2CCN(C(c3ccccc3)c3ccccc3)CC2)c1 (centres undefined) | -20 | . | . | . | ? | .
Cc1cc(Oc2cccc3c2S(=O)(=O)N([C@H](C)c2ccccc2)C[C@@H](COCc2ccccc2)O3)cc(C)c1C | -93* | . | . | . | . | .
Oc1ccc(Nc2nc(-c3ccc(O)cc3)cs2)cc1 | 12 | . | . | -17% | 10µM* | ?
CC1OC(OC2C=C3CCC4C(CCC5(C)C(c6ccc(=O)oc6)CCC45O)C3(C)CC2)C(O)C(OC2OC(CO)C(O)C(O)C2O)C1O (centres undefined) | -97* | 0.28µM* | 0.0032µM* | ? | 16µM* | ?
Cc1ccc(OCc2ccc(-c3nc(C#N)c(NCc4ccccc4Cl)o3)o2)cc1 | -1 | -22% | -22% | -25%[46.1 µM] | . | -29%[46.1 µM]
O=C(/C(=N/N=C/c1ccc(O)c(O)c1O)c1ccccc1)c1ccccc1 | 14 | -22% | -27% | ? | ? | 8.9µM*
Cc1nnc(N2CCCC(C(=O)NCCc3ccccc3)C2)c2nn(-c3ccccc3)c(C)c12 (centres undefined) | -35 | -11% | -17% | . | . | ?
O=C(NCc1cccnc1)c1ccc(-c2ccc(Cl)cc2)o1 | -2 | . | . | . | ? | .
O=C(Nc1ccc2c(c1)OCO2)C1C=CC(Br)O1 (centres undefined) | . | . | . | 20% | . | .
Ic1ccccc1CN[C@@H]1C2CCN(CC2)[C@@H]1C(c1ccccc1)c1ccccc1 | -99* | ? | ? | . | ? | .
COc1cc2c(cc1OC)C1CC(=O)C(CC(C)C)CN1CC2 (centres undefined) | -62* | i | -6% | ? | . | ?
Cn1c(C=O)c(C#Cc2ccccc2)c2ccccc21 | 21 | ? | ? | . | 7.9µM* | .
Cc1ccn2c(NC3CCCC3)c(-c3ccncc3)nc2c1 | 0 | . | . | . | ? | .
CC(=O)Nc1cccc(NC(=O)c2cc(-c3cccnc3)nc3ccc(Br)cc23)c1 | -28 | . | . | ? | 14µM* | -12%
